# PrPC TRFRET: inhibitors of human cell surface prion protein PrPC | TR-FRET read-out | inhibition, % at 13.8 µM | 370,000 compounds, 0.43% hits | AID 720596; in the data active means inhibition above about 24%
# Mtb FBA inh: inhibitors of M. tuberculosis fructose-bisphosphate aldolase; P9WQA3; purified M. tuberculosis FBA, fluorescence read-out; inhibition, % at 1 µM; 360,000 compounds, 2.3% hits; AID 588726; in the data active means inhibition above about 27%
# GDH-TPI inh: inhibits GDH-TPI coupling enzymes, artifact for Mtb FBA screen. 360,000 compounds, 1.2% hits. GDH-TPI coupled enzyme counterscreen, NADH absorbance. AID 588335. inhibition, % at 4.8 µM; in the data active means inhibition above about 30%
# TcdB GH inh: TcdB glycohydrolase inhibition; inhibition, % at 9.99 µM; P18177; 350,000 compounds, 0.24% hits; TcdB glycohydrolase enzymatic assay, plate reader; in the data active means inhibition above about 10%
# Y pestis TopoI: inhibitors of Yersinia pestis topoisomerase I; Y. pestis Topo-I cleavage product accumulation, plate reader; 360,000 compounds, 0.064% hits; AID 504884; activity, % at 10 µM; in the data active means activity above about 50%, passing the limit was not always enough; inconclusive means no clear call, values can overlap the other calls
# Hits are given with their value; n = inactive; u = inconclusive; x = no result shown; + = active, no number. Shown are actives, neighbours in structure and some others; about 3.2% of the full set was active somewhere.
SMILES,PrPC TRFRET,Mtb FBA inh,GDH-TPI inh,TcdB GH inh,Y pestis TopoI
CCc1nnc(NC(=O)CSc2nnc(-c3ccoc3C)n2-c2cccc(C)c2)s1,n,n,n,x,n
COCC(=O)Nc1ccc2c(c1)C(=O)N(C)C[C@H](OC)[C@@H](C)CN(Cc1cncnc1)[C@@H](C)CO2,x,x,x,n,x
Nc1[nH]c(N=NC(=O)c2ccc(F)cc2)c2ccccc12,n,n,33,n,n
C[C@H](CO)N1C[C@H](C)[C@H](CN(C)S(=O)(=O)c2cccs2)OCCCC[C@H](C)Oc2ccc(NS(=O)(=O)c3cccs3)cc2C1=O,x,x,x,n,x
CC(=O)COc1c(-c2ccco2)oc2ccccc2c1=O,n,n,32.3,n,n
S=c1nccc(-c2ccc3c(c2)CCO3)[nH]1,n,n,49,n,n
CCCCn1c(=NC(=O)c2ccco2)c(C(=O)OCC)cc2c(=O)n3cccc(C)c3nc21,n,173,n,n,n
O=C(CNC(=O)c1ccccc1Br)N/N=C/c1ccco1,n,n,n,n,n
c1ccc(-c2nc3ccccc3nc2N2CCOCC2)cc1,n,n,n,x,n
COc1cc(/C=N/N=C2/NC(=O)C(c3ccccc3)S2)ccc1O (stereo unspecified),n,n,53.7,x,n
COc1ccc(-c2cn(CC[C@H]3CC[C@@H](NC(=O)Cc4ccccn4)[C@H](CO)O3)nn2)cc1,x,x,x,n,x
COc1ccc(CN(C)C[C@H]2Oc3ccc(NS(C)(=O)=O)cc3C(=O)N([C@@H](C)CO)C[C@H]2C)cc1,x,x,x,n,x
Cc1cc(/C=C2\C(=O)NN(c3ccccc3)C2=O)c(C)n1-c1ccccc1O,n,n,34,n,n
CCCCn1c(N)c(N(CC)C(=O)c2cccs2)c(=O)[nH]c1=O,n,n,n,11,n
COc1ccc(C2C3=C(CCCC3=O)N(CC(=O)O)C3=C2C(=O)CCC3)cc1Br,n,134.9,n,n,n
COc1cc2ccccc2cc1C(=O)N/N=C/c1ccc2c(c1)OCO2,n,n,42,n,n
COc1cccc(S(=O)(=O)N[C@H]2CC[C@H](CC(=O)NCc3ccccc3)O[C@@H]2CO)c1,x,x,x,n,x
COc1cc(/C=C(\C#N)C(N)=O)ccc1OCc1c(C)no[n+]1[O-],n,n,31,n,n
Cc1noc(C)c1NC(=O)N(C)C[C@@H]1Oc2ccc(NC(=O)CCCCCC(=O)Nc3ccccc3N)cc2CC(=O)N([C@H](C)CO)C[C@@H]1C,x,x,x,n,x
C[C@H]1CN([C@@H](C)CO)C(=O)c2cc(NC(=O)Nc3ccc(C(F)(F)F)cc3)ccc2O[C@H]1CN(C)CC1CC1,x,x,x,n,x
O=C(NCCc1ccccc1)c1nc2nc(-c3cccs3)cc(C(F)(F)F)n2n1,n,+,31,x,n
Cc1cccn2c(=O)c3cc(C(=O)NCc4cccnc4)c(=N)n(C(C)C)c3nc12,n,+,n,x,n
COc1ccc(-c2nc(C#N)c(NCC3CCCO3)o2)cc1OC (stereo unspecified),n,180,n,x,n
CN(C)c1ccc(C(=O)Nc2nnc(C3=COCCO3)o2)cc1,n,n,41,n,n
CCCCc1cc(=O)oc2c3c(cc(OCC(=O)N4CCC[C@H]4C(=O)O)c12)OC(C)(C)CC3,n,+,n,n,n
SMILES,PrPC TRFRET,Mtb FBA inh,GDH-TPI inh,TcdB GH inh,Y pestis TopoI
O=C(N/N=C\c1ccc2c(c1)OCO2)c1ccco1,n,n,43,n,n
CN(C)CC(=O)N1[C@@H]2Cn3c(ccc(C4=CCCC4)c3=O)[C@H]1[C@@H](C(=O)NCC1CCCCC1)[C@@H]2CO,x,x,x,n,x
COCC(=O)Nc1cc(C)cn(Cc2cccc(C(F)(F)F)c2)c1=O,n,n,n,n,n
O=C(N/N=C\c1c[nH]c2ccccc12)c1ccc(O)cc1,n,n,31.6,n,n
O=C(Nc1ccc(F)cc1)N[C@H]1CC[C@@H](CCNC(=O)c2ccccc2F)O[C@H]1CO,x,x,x,n,x
Cc1cc(C(=O)Nc2cccc3c2O[C@@H](CN(C)C(=O)NC2CCCCC2)[C@H](C)CN([C@@H](C)CO)C3=O)n(C)n1,x,x,x,n,x
O=C(C1CCCC1)N1[C@H](CO)[C@@H]2c3ccccc3N(S(=O)(=O)c3ccc(F)cc3)C[C@@H]21,x,x,x,n,x
CC(/C=N/NC(=O)c1ccncc1)=C\c1ccccc1,n,n,44.6,n,n
Cc1cc(-c2nc3ncccc3o2)ccc1N,n,+,45.4,x,n
Cn1ncnc1SCc1cn2cccnc2n1,n,130,n,n,n
CCNC(=O)C[C@@H]1CC[C@@H]2[C@H](COC[C@H](O)CN2C(=O)C2CC2)O1,x,x,x,n,x
CC(C)NC(=O)NC(=O)CSc1nnc(COc2ccccc2F)n1C(C)C1CC2CCC1C2 (stereo unspecified),x,n,n,n,n
O=C(C[C@@H]1CC[C@H]2[C@@H](COC[C@H](O)CN2C(=O)c2ccccn2)O1)NC1CCC1,x,x,x,17,x
O=[N+]([O-])c1ccc(N2CCOCC2)cc1NCc1ccccc1,n,n,n,x,n
COCCn1c(C)cc(/C=C(\C#N)C(=O)OC(C)C(=O)Nc2ccc(NC(C)=O)cc2)c1C (stereo unspecified),n,n,39,n,n
O=C1CN=C(c2ccc(F)cc2)c2oc3ccccc3c2N1,n,n,n,n,n
C#CCOc1c(Cl)cc(C2C3=C(CCCC3=O)N(CC(=O)O)C3=C2C(=O)CCC3)cc1OC,n,159.0,n,n,n
O=C(COC(=O)c1ccccc1)NCC1CCCO1 (stereo unspecified),n,n,n,n,n
Cc1ccc(SCc2cn3cccnc3n2)cc1,n,n,n,x,n
Cc1cc(=O)oc2c3c(cc(OCC(=O)N4CCC(C(=O)O)CC4)c12)OC(C)(C)CC3,n,+,n,n,n
COc1ccc(-c2nnc(Nc3nc4c(OC)cccc4s3)o2)c(OC)c1,n,60.4,68.5,x,n
COCC(=O)N(C)C[C@H]1Oc2cc(C#CCN(C)C)ccc2S(=O)(=O)N([C@H](C)CO)C[C@H]1C,x,x,x,n,x
CN1C(=O)c2cc(NC(=O)C3CCCC3)ccc2OC[C@H]2O[C@H](CC(=O)NCc3ccccc3F)CC[C@@H]21,x,x,x,n,x
CCCC(=O)Nc1nc2ccc(OCC)cc2s1,n,n,n,n,n
O=C1/C(=C/c2cccnc2)Oc2cc(OS(=O)(=O)c3ccccc3)ccc21,x,n,46,x,n
SMILES,PrPC TRFRET,Mtb FBA inh,GDH-TPI inh,TcdB GH inh,Y pestis TopoI
Cc1ccc(NC(=O)Nc2ccc3c(c2)C(=O)N(C)[C@H]2CC[C@H](CC(=O)O)O[C@H]2CO3)cc1,x,x,x,n,x
CC12CCCC(=O)C1CCC(=Cc1ccco1)C2=O (stereo unspecified),n,n,32,n,n
CC(=O)N=c1c(C#N)cc2c(=O)n3cccc(C)c3nc2n1CCCOC(C)C,n,+,n,n,n
O=C1OCCC1=Cc1ccccc1,n,n,n,n,n
Cc1cccn2c(=S)[nH]nc12,n,n,n,16.2,n
CCOC(=O)CNC(=O)c1sc(NC(=O)/C=C/c2ccccc2)nc1C,n,n,32,n,n
O=C(Nc1cccc(Cl)c1)N[C@@H]1CC[C@@H](CCNC(=O)C2CCCC2)O[C@@H]1CO,x,x,x,n,x
COC(=O)C[C@@H]1C[C@@H]2c3cc(NC(=O)c4cccnc4)ccc3O[C@@H]2[C@@H](CO)O1,x,x,x,n,x
O=C1CC(C(=O)Nc2ccccc2)S/C(=N\N=C\c2ccco2)N1 (stereo unspecified),n,n,n,x,n
COc1ccccc1N1CCN(C2CCCN(S(=O)(=O)c3ccccc3)C2)CC1 (stereo unspecified),n,163,n,n,n

# High-throughput results: PubChem, several laboratories
